Test in all cases: NCI-60 one-dose screen, 48 h (100 = growth as untreated, 0 = no growth, -100 = all killed)
What all share (conditions): 10 µM

Experiment [1] concerns T-47D breast.
The subject of experiment [2] is BT-549 breast.
Experiment [3] deals with MDA-MB-435 melanoma.
The subject of experiment [4] is SW-620 colon.
The subject of experiment [5] is MCF7 breast.
For experiment [6], the system named is HCT-116 colon.
Experiment [7] concerns HCC-2998 colon.
Experiment [8] concerns KM12 colon.
The test system of experiment [9] is MDA-MB-468 breast.

The panel holds about 83,000 compounds, 20% with a hit somewhere; the sample as a whole holds those more often.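 96-well plates, one dose, 48 hours. Percent growth reported; active if below 10.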 A number with no mark means an inactive call. The source made the active and inactive calls.

`COc1ccc(C(=O)Nc2ccc(-c3ccc4c(c3)NC(=O)/C4=C\c3ccc[nH]3)cc2)cc1`: the growth in [1] is 14.5%; in [2], 88.5%; in [3], 30.4%; in experiment [4] it was -14.7% (active); in [5], -31.9% (active); in [6], 36.4%. Further, the growth in [7] is 31.3%; in [8], 1.95% (active); in experiment [9], -70% (active).
For the molecule `Cc1noc2c(Cc3ccc([N+](=O)[O-])cc3)nn(CC(=O)N/N=C/c3ccc(Br)cc3)c(=O)c12`, the growth in experiment [1] was 62%; in experiment [2], 94.3%; in experiment [3] it was 92.3%; in experiment [4], 97.4%; in [5], 68.4%; in [6] it was 64.4%. The growth in [7] was 91.9%; in [8], 84.2%; in experiment [9], 95.3%.
`CN1CCc2c(sc3ncnc(N/N=C/c4cn(-c5ccccc5)nc4-c4ccc(Br)cc4)c23)C1`: the growth in experiment [1] was 74.2%; in experiment [2], 83.4%; in [3], 66.1%; in experiment [4] it was 11%; in [5] it was -3.07% (active); in experiment [6] it was 1.25% (active). Moreover, the values for the growth in experiment [7], in [8] and in experiment [9] were 27.1%, 44.9% and 16.8%, respectively.
Turning to `N#Cc1ccc(-c2nn(-c3ccc(C(=O)O)cc3)cc2CNc2cc(Cl)cc(Cl)c2)cc1`, the growth in [1] was 25.9%; in [2] it was -1.57% (active); in experiment [3] it was 40.1%; in experiment [4], 49.2%; in [5], 27.3%; in experiment [6], 12.5%. Further, the values for the growth in experiment [7], in [8] and in [9] were 9.16% (active), 18.6% and 43.4%, respectively.
For the molecule `COc1ccc(-c2cc(C(=O)N=Nc3c(O)[nH]c4ccc(F)cc34)c3ccccc3n2)cc1`, the growth in experiment [1] was 75.9%; in [2], 86.3%; in experiment [3] it was 65.2%; in [4], 41.1%; in [5], 23.6%; in experiment [6] it was 39.7%. The growth was 91.1% in experiment [7], 81.3% in experiment [8] and 44.2% in experiment [9].
Turning to `Cc1ccc(CSc2nc(-c3ccc(F)cc3)c(C#N)c(=O)[nH]2)cc1`, the growth in [1] was 86.5%; in [2] it was 84.2%; in [3] it was 106%; in experiment [4], 102%; in experiment [5] it was 89.2%; in [6], 98.5%. Besides, the growth in experiment [7] was 115%; in experiment [8], 97%; in [9], 126%.
Take `Oc1ccc(/C=C2\CCCc3cc4ccc(O)cc4[o+]c32)c(O)c1`: the growth in experiment [1] is 18.3%; in [2], 23.3%; in experiment [3], -40.7% (active); in experiment [4], 20.5%; in experiment [5], 10.8%; in experiment [6], 15.7%. Also, the growth in [7] was 31%; in [8] it was 6.02% (active); in experiment [9] it was -13.8% (active).
Take `COc1cc2c3c(n(CCCN4CCOCC4)c(=O)c2cc1OC)-c1nc2c(cc1C3=O)OCO2`: the growth in experiment [1] was 14.5%; in [2], 4.91% (active); in experiment [3], 16.4%; in [4], 22.2%; in experiment [5], 14%; in experiment [6] it was 15.6%. Also, the growth in experiment [7] is 37.7%; in experiment [8], 32.1%; in [9], -29% (active).
Turning to `CC1(c2ccccc2)NC(=O)N(CC(=O)Nc2ccc(C(=O)/C=C/c3ccc(Br)cc3)cc2)C1=O` (centres undefined), the growth in [1] is 14.3%; in [2] it was 25.4%; in experiment [3] it was -44% (active); in experiment [4], 32.7%; in [5], -42.6% (active); in [6], -69.7% (active). Further, the growth in experiment [7] was 10.5%; in experiment [8], -27.8% (active); in [9], -8.76% (active).
As to `O=C(c1ccc(Cl)cc1)C1[C@H](c2ccc(Br)cc2)[C@@H](c2ccccc2)NC12C(=O)Nc1ccccc12` (some centres undefined), the growth in [1] is 1.59% (active); in experiment [2], -9.62% (active); in experiment [3], -46.5% (active); in [4], 3.46% (active); in experiment [5] it was -4.24% (active); in experiment [6] it was 10.7%. The results for the growth in experiment [7], in experiment [8] and in experiment [9] were -39.3% (active), -3.73% (active) and -6.54% (active), respectively.
As for `N#C/C(=C\c1ccc(N(c2ccccc2)c2ccccc2)cc1)C(N)=O`, the growth in experiment [1] is -26.7% (active); in experiment [2], 69.6%; in [3], 92.7%; in experiment [4], 45.6%; in experiment [5], 6.51% (active); in experiment [6], 14.9%. Moreover, the growth in experiment [7] is 73.7%; in experiment [8], 78.6%; in experiment [9], -91.2% (active).
On to `CONC[C@]1(C)C=C2C(=O)[C@](C)(O)C3(CC3)C(C)=C2[C@H]1O`, for which the growth in experiment [1] is 0.0161% (active); in [2] it was -63.6% (active); in experiment [3] it was -84.7% (active); in experiment [4], 3.2% (active); in [5], -36.3% (active); in [6] it was 14.5%. The growth in experiment [7] is -76.9% (active); in experiment [8] it was 7.08% (active); in experiment [9] it was -90.8% (active).
As for `O=C(Nc1cc(Cl)cc(Cl)c1)Nc1cc(Cl)cc(Cl)c1`, the growth in [1] is -18.9% (active); in experiment [2] it was -41.1% (active); in experiment [3], -47% (active); in [4] it was -42.3% (active); in experiment [5] it was -21.2% (active); in experiment [6], -79.3% (active). The growth was -27.3% (active) in experiment [7], -22.9% (active) in experiment [8] and -40.1% (active) in [9].
As to `O=C1Nc2ccc(F)cc2/C1=C/c1cccc(OCc2ccccn2)c1`, the growth in [1] is 45%; in experiment [2] it was 24.1%; in experiment [3] it was -9.87% (active); in experiment [4], -0.341% (active); in experiment [5], 3.16% (active); in experiment [6] it was 1.75% (active). Further, the growth is 74.1% in experiment [7], 15.4% in experiment [8] and -5.96% (active) in experiment [9].
As for `NS(=O)(=O)c1ccc(N=Nc2c(O)n(CC(=O)Nc3ccccc3Br)c3ccccc23)cc1`, the growth in experiment [1] is 38.1%; in experiment [2] it was 0.165% (active); in [3], 50.6%; in experiment [4], 44.4%; in experiment [5], 10.7%; in experiment [6], 21.4%. Besides, the growth in experiment [7] was 39.5%; in experiment [8], 36.7%; in experiment [9], 35.8%.
For the molecule `O=C(NO)c1ccc(CNc2nc(-c3ccccc3)c3ccccc3n2)cc1`, the growth in experiment [1] is -13.1% (active); in experiment [2] it was 18.1%; in experiment [3], 4.16% (active); in [4], -58.2% (active); in [5], 7.92% (active); in experiment [6], 4% (active). Further, the results for the growth in experiment [7], in experiment [8] and in [9] were -63.9% (active), 11.6% and -0.98% (active), respectively.
With `O=C1CCC(N2Cc3c(C#CCCCNC(=O)c4ccc(NC(=O)[C@@H]5NC6(CCCCC6)[C@@]6(C(=O)Nc7cc(Cl)ccc76)[C@H]5c5cccc(Cl)c5F)cc4)cccc3C2=O)C(=O)N1` (some centres undefined), the growth was 38.4% in [1]; 32.5% in experiment [2]; 61.6% in experiment [3]; 84.7% in experiment [4]; 5.5% (active) in experiment [5]; 12.6% in experiment [6]. The growth in experiment [7] was 58.6%; in experiment [8], 49.2%; in experiment [9], 39.3%.
Regarding `O=C(O)CCCCCCCCCCN1C(=O)/C(=C/c2cnc(-c3ccccc3)s2)SC1=S`, the growth in experiment [1] was 74.2%; in [2] it was 106%; in [3], 87%; in [4], 44.1%; in [5], 28.8%; in experiment [6], 31.8%. The growth in experiment [7] was 124%; in [8], 24.6%; in experiment [9], 90.9%.
In the case of `O=C(CSc1nnc(-c2c[nH]c3ccccc23)n1-c1ccccc1)c1ccccc1`, the growth in [1] was 83.5%; in experiment [2], 62.2%; in experiment [3] it was 87.2%; in experiment [4], 76.1%; in experiment [5], 36.2%; in experiment [6] it was 38%. Besides, the values for the growth in [7], in experiment [8] and in [9] were 83.1%, 69.5% and 77.2%, respectively.
For the molecule `Cc1cc(=O)oc2cc(OCCCCOc3ccc(/C=C/C(=O)Nc4cccc(Cl)c4)cc3)ccc12`, the growth in experiment [1] was 24.5%; in experiment [2] it was 41%; in experiment [3] it was 64.2%; in [4], 61.9%; in [5] it was 50.8%; in experiment [6], 79.7%. For the same molecule, the results for the growth in experiment [7], in experiment [8] and in [9] were 94.2%, 72.5% and 3.36% (active), respectively.
`COc1cccc2nc(Nc3ccc(F)c(NC(=O)c4ccc(CN5CCN(C)CC5)c(C(F)(F)F)c4)c3)ccc12`: the growth is 22% in [1]; 82.6% in [2]; -69.3% (active) in experiment [3]; -63% (active) in [4]; -61.3% (active) in experiment [5]; 1.84% (active) in experiment [6]. Further, the results for the growth in experiment [7], in experiment [8] and in [9] were -94.5% (active), -22.2% (active) and -48.9% (active), respectively.
For the molecule `Cc1cccc(-c2nc(Nc3ccccc3C(=O)O)c3ccccc3n2)c1`, the growth in experiment [1] is 26.8%; in [2] it was -0.675% (active); in experiment [3], 44.6%; in experiment [4], 35.5%; in experiment [5], 24%; in [6], 22.7%. Moreover, the growth in experiment [7] was 27.1%; in experiment [8], 30%; in [9], -15.1% (active).
For `CN1C(=O)N(C)C2SC(N/N=C/c3ccccc3F)=NC21` (centres undefined), the growth was 64.3% in experiment [1]; 45.4% in experiment [2]; -16.6% (active) in experiment [3]; 47.4% in experiment [4]; 32% in experiment [5]; 37.5% in experiment [6]. The growth in experiment [7] was 88.5%; in [8] it was 45.2%; in experiment [9], 0.576% (active).
For `CN1C(=O)N(C)C2SC(N/N=C/c3cccs3)=NC21` (centres undefined), the growth in experiment [1] is 21.7%; in [2] it was 21.4%; in experiment [3], -37.6% (active); in [4], 15.4%; in experiment [5], 13.3%; in experiment [6], 28.2%. In addition, the growth in experiment [7] was 54.2%; in experiment [8], 16.1%; in [9], -22.8% (active).
`COc1cccc2nc(Nc3cccc(NC(=O)c4ccc(CN5CCCN(C)CC5)c(C(F)(F)F)c4)c3)ccc12`: the growth in experiment [1] is -55.9% (active); in [2], -92.5% (active); in experiment [3], -100% (active); in [4], -97.5% (active); in [5] it was -90% (active); in experiment [6], -64.7% (active). The growth in [7] was -96.6% (active); in experiment [8], -63.9% (active); in experiment [9], -87.9% (active).
Regarding `COc1ccc(C2N(c3ccc(Br)cc3)N=C(C(C)=O)N2[C@H]2[C@H](OC(C)=O)O[C@H](COC(C)=O)[C@@H](OC(C)=O)[C@@H]2OC(C)=O)cc1` (some centres undefined), the growth was 52.8% in experiment [1]; 91.2% in experiment [2]; 83.7% in experiment [3]; 82.5% in experiment [4]; 62.7% in experiment [5]; 69% in [6]. The growth in experiment [7] was 75.4%; in [8], 70.6%; in [9], 72.6%.

Source of the values: PubChem BioAssay (NCI).
